# Assay results published in PubChem BioAssay.
# Unmarked numbers belong to inactive results. No rule for the calls is given here. Where a SMILES comes first, the peptide text is derived from it. The star is where a group is joined. Boc = CC(C)(C)OC(=O)*
# Molecular target: Pantothenate synthetase (Mycobacterium tuberculosis (strain ATCC 25618 / H37Rv)) (UniProt P9WIL5)
# Experiment: Recombinant Mtb pantothenate synthetase (PanC) inhibitors, coupled enzyme, confirmatory (AID 375);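 also: 0% = full reaction with vehicle and 100% = no enzyme background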
# Conditions: coupled enzyme assay; at 10 µM, active compounds read high
# Sequence of Pantothenate synthetase (Mycobacterium tuberculosis (strain ATCC 25618 / H37Rv)) (P9WIL5 whole entry, looked up): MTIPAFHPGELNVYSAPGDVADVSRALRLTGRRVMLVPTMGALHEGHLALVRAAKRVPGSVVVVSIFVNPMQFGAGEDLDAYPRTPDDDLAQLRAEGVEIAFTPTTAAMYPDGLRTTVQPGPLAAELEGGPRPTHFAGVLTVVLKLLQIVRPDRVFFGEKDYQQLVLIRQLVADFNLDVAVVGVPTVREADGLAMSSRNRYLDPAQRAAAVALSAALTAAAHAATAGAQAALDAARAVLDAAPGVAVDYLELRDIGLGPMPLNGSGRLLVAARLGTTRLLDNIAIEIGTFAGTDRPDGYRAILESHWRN
row,Compound,inhibition [%]
1,CCNS(=O)(=O)c1c(C)cc(N2CCCC2=O)cc1C,6
2,O=C(C1CC1)N1CCc2cc(Br)cc(S(=O)(=O)N3CCOCC3)c21,3
3,CC1CCN(C(=O)c2cc(-c3ccc(Cl)c(Cl)c3)on2)CC1,3
4,CCOC(=O)COc1ccc(S(=O)(=O)N2CCc3ccccc3C2)cc1,0
5,O=C1CCc2cc(S(=O)(=O)N3CCC(C(=O)NCc4ccccn4)CC3)ccc2N1,0
6,O=C(c1c(Cl)nc2sccn12)N(C(=O)c1c(Cl)nc2sccn12)c1ccc(Cl)cn1,0
7,Cc1cc(N2C(=O)C3C4C=CC(C4)C3C2=O)ccc1Br (stereo not given),0
8,COc1ccccc1Oc1ccc(S(=O)(=O)N2CCOCC2)cc1S(=O)(=O)N1CCOCC1,0
9,CC(=O)NC(Cc1ccc(C)cc1)C(=O)NC1CCN(C(=O)c2cnccn2)CC1 (stereo not given),0
10,CCOc1ccc(NC(=O)CC2NCCNC2=O)cc1 (stereo not given),9
11,CC(=O)OCC(=O)[C@@]1(O)CC[C@H]2[C@@H]3CCC4=CC(=O)CC[C@]4(C)[C@H]3[C@@H](O)C[C@@]21C,5
12,CCc1ccccc1-n1c(SCC(=O)N2CCCC2)nnc1-c1ccccn1,0
13,COc1ccc(CCn2c(-c3ccco3)nc3nc4ccccc4nc32)cc1,0
14,COc1cccc(-c2nc(CS(=O)(=O)CC(=O)Nc3cc(C)ccc3C)c(C)o2)c1,0
15,O=C(c1ccco1)N1CCN(CCCCN2C(=O)c3ccccc3C2=O)CC1,5
16,Cc1ccc2c(c1C)NC(=O)C2(O)CC(=O)c1ccc2c(c1)OCO2 (stereo not given),0
17,CCCCCc1c(O)c2ccccc2[nH]c1=O,0
18,CCCNC(=O)c1cc(-c2ccco2)on1,2
19,O=C1[C@@H]2C(c3ccccc3Cl)=NO[C@@H]2C(=O)N1Cc1ccccc1,0
20,CC(C)OC(=O)CSc1nnc(-c2cccnc2)n1Cc1ccccc1,3

row,Compound,inhibition [%]
1,C[C@]12CC[C@H]3[C@@H](CCC4=CC(=O)CC[C@@]43C)[C@@H]1CC[C@@H]2C(=O)CO,0
2,COc1ccc(S(=O)(=O)Nc2ccc(S(=O)(=O)N3CCCCC3)cc2)cc1OC,0
3,COc1ccc(OCCOC(=O)c2cccs2)cc1,0
4,Cc1cc(C)n2nc(SCC(=O)N(C)Cc3ccccc3)nc2n1,3
5,CC(=O)N(C(C)=O)c1c(C#N)c(C)n(-c2ccccc2)c1C(=O)c1ccccc1,0
6,CCSc1nc2c(c(=O)n1CC)SC(C)C2 (stereo not given),0
7,CCOC(=O)C(C)C1(O)c2ccccc2-c2ncccc21 (stereo not given),0
8,C=CCn1c(SCC(=O)Nc2ccc3c(c2)OCO3)nc2ccccc2c1=O,2
9,CC(NC(=O)OC(C)(C)C)C(=O)N1CCCC1C(=O)NC(Cc1ccccc1)C(N)=O (stereo not drawn) (Boc-Ala-Pro-Phe-NH2; configuration not given here),7
10,COc1cccc(Nc2c(F)c(F)c(F)c(F)c2C(=O)O)c1,7
11,CCCCn1cnc2c(c1=O)c1nc3ccccc3nc1n2Cc1ccc2c(c1)OCO2,0
12,COc1cc2[nH]c(=O)c(C(=O)NCCCN3CCCCC3)c(O)c2cc1OC,3
13,CCOC(=O)c1ccc(NCc2nc3ccccc3[nH]2)cc1,4
14,CCN(CC)CCN1C(=O)C(=O)/C(=C(/O)c2c(C)[nH]c(C(=O)OC)c2C)C1c1ccccc1OC (stereo not given),0
15,COC(=O)c1c(-c2ccc(F)cc2)noc1N,2
16,O=C(CCN1C(=O)COc2ccccc21)N1CCN(c2ccccn2)CC1,0
17,CCCc1nnc2n1N=C(c1ccc(-c3cc(Cl)ccc3Cl)o1)CS2,0
18,CCN(CC)CCOc1cccc(C(C)C)c1,4
19,CN1CCCN(C(c2ccccc2)c2ccc(Cl)cc2)CC1 (stereo not given),0
20,COc1ccc(NC(=O)C2CCCN(S(=O)(=O)c3cccc4cccnc34)C2)cc1OC (stereo not given),0
